MITF act – activators of MITF-driven TRPM1 promoter reporter, primary screen, cell-based, SK-MEL-5, luciferase, single point. SK-MEL-5 TRPM1-promoter luciferase, 24 h; % of positive control, neutral wells = 0. activation, % at 12.5 µM. 300,000 compounds, 0.75% hits. AID 588334, 2011;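 active = mean activation of at least 80% with every replicate also reaching 80%; inconclusive = mean reaches 80% but some replicate falls short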;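 note: 0% = neutral control wells and 100% = parthenolide positive control wells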
SMARCA2 activ – SMARCA2 (BRM) function activators, primary screen, cell-based, luminescence, high throughput; activation, % at 9.1 µM; 370,000 compounds, 1% hits; MG213 cells, MMTV-luciferase reporter, dexamethasone, overnight; in the data active = activation above about 7.8%;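 note: 0% = vehicle wells and 100% = reference activator wells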
HSF1 inhib – HSF1 inhibitors in luciferase reporter cells, primary screen, cell-based, NIH3T3, luminescence | AID 2098, 2009 | 300,000 compounds, 0.77% hits | activity change, negative = inhibition, % at 7.5 µM (by protocol) | NIH3T3-HGL HSE-luciferase, MG132-induced, luminescence 8 h; stronger effect = lower value;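 active = more than half of replicate wells show activity change below -50%, luminescence cut by over half; inconclusive = some wells, but at most half, below -50%; inactive = no replicate well below -50%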;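 note: luciferase reports HSF-1 transcriptional activity via heat shock element; 0% = median of DMSO wells and -100% = zero luminescence signal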
Wnt bcat act – Wnt/beta-catenin pathway activators, primary screen, cell-based, plate reader, single point | Wnt/beta-catenin reporter cell assay, activator | AID 743398, 2014 | 300,000 compounds, 1.2% hits | activation, % at 9.35 µM; in the data active = activation above about 30%, passing the limit was not always enough; inconclusive = no clear call, values can overlap the other calls;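 note: 0% = neutral control wells and 100% = positive control wells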
esBAF inh – Bmi1 luciferase reporter increase in mESCs, primary screen, esBAF inhibitor project, mouse ES cells, Bmi1 luciferase knock-in, single point | 24 h; 100% = twice the neutral-well signal | reporter increase, % at 12.5 µM | 350,000 compounds, 2% hits | AID 602393, 2012; in the data active = activation above about 40%; inconclusive = no clear call, values can overlap the other calls;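 note: 0% = median of the plate's neutral control wells and 100% = double that signal; a rise in the Bmi1 reporter signal indicates esBAF inhibition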
HSF-1 act – HSF-1 activators, primary screen, NIH3T3-HGL cells, MG132 stress, luminescence, single point; NIH3T3-HGL HSF-1 luciferase reporter, 8 h; 100% = twice DMSO control signal; activation, % at 9 µM; 300,000 compounds, 1.7% hits; AID 504408, 2011;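 active = mean replicate activation of at least 50% with a set share of replicates each reaching 50%; inconclusive = only one of those two conditions met; inactive = mean below 50% and too few replicates reaching it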;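 note: 0% = median of the neutral control wells and 100% = twice that signal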
Active calls of the source: *; ? = inconclusive; . = no result given. A selection: hits, their analogues and other compounds. The true share with any hit is near 4.3%.

SMILES	MITF act	SMARCA2 activ	HSF1 inhib	Wnt bcat act	esBAF inh	HSF-1 act
Cc1nc2cc(NC(=O)Nc3ccccc3Cl)ccc2n1C	-14	7	-7	7	.	16
COc1ccc(/C=C/C(=O)Nc2ccccc2C)cc1S(=O)(=O)N1CCOCC1	19	-3	25	-1	47*	31
C[C@@H]1CN([C@H](C)CO)S(=O)(=O)c2ccc(/C=C/c3ccccc3)cc2O[C@@H]1CN(C)C	.	.	.	.	-6	.
COC(=O)c1cnc2ccccc2n1	-9	7.8*	8	-2	3	-9
COc1ccc2sc3ccccc3c(=O)c2c1	70	2	14	0	34	22
CO[C@H]1CN(C)C(=O)c2cc(NS(=O)(=O)c3ccc(Oc4ccccc4)cc3)ccc2OC[C@H](C)NC[C@H]1C	.	.	.	.	-4	.
CCNC(=O)Nc1ccc2c(c1)C(=O)N(C)[C@H]1CC[C@@H](CC(=O)NCC3CC3)O[C@H]1CO2	.	.	.	.	-3	.
CC(C)C(O)C1CCN(Cc2nc(-c3cccs3)no2)CC1 (centres undefined)	50	0	19	8	58*	17
O=[N+]([O-])c1ccc(Sc2n[nH]c(-c3ccccc3)n2)nc1	.	-2	9	12	51*	15
C[C@@H]1CN([C@H](C)CO)C(=O)c2cc(NS(=O)(=O)c3ccc(F)cc3)ccc2O[C@H]1CN(C)Cc1ccc(-c2ccccc2)cc1	.	.	.	.	1	.
Cc1[nH]n(-c2ccccc2)c(=O)c1C(c1cccc([N+](=O)[O-])c1)c1c(C)[nH]n(-c2ccccc2)c1=O	-4	-2	22	3	.	17
Nc1ccc2c(c1)C(=O)c1ccc(Br)cc1-2	14	-2	.	20	1	.
C[C@@H]1CN([C@H](C)CO)C(=O)Cc2cc(NC(=O)Nc3ccccc3)ccc2O[C@@H]1CN(C)S(=O)(=O)c1ccc(Cl)cc1	.	.	.	.	-3	.
Clc1cccc(-c2cc3nc4c(c(NCc5ccco5)n3n2)CCCC4)c1	53	6	22	.	44*	58*
CC(=O)NC1C(c2nc3ccccc3s2)=C(c2ccccc2)C(=O)N1c1ccc(C)cc1 (centres undefined)	.	-1	4	33*	21	18
Nc1c(S(=O)(=O)c2cccs2)c2nc3ccccc3nc2n1CCc1ccccc1	.	-2	14	.	.	30
CCOc1ccc(OCCn2nnc3ccccc3c2=O)cc1	72	5	46	?	.	83*
CCN(CCS(=O)(=O)c1ccc(Cl)cc1)C(=O)Nc1ccccc1	.	-2	-64*	2	-9	-73
O=c1c2ccccc2nc2ccc(N3CCOCC3)nn12	46	1	-1	?	.	18
CC=Cc1ccc2n(c1=O)C[C@H]1[C@H](CO)[C@@H](C(=O)NCC3CC3)[C@@H]2N1C(=O)c1ccccc1 (mixture of isomers)	.	.	.	.	-5	.
Cc1cccc(CSc2nncc(=O)[nH]2)c1	.	1	-2	-2	-3	-14
CCc1ccc(-c2cc(N)n(-c3ccccc3)n2)cc1	55	6	-5	9	68*	-9
C[C@H](CO)N1C[C@H](C)[C@H](CN(C)C(=O)C2CC2)Oc2cc(C#CC3CCCC3)ccc2S1(=O)=O	.	.	.	.	5	.
O=C(O)[C@H]1[C@H](CO)[C@H]2Cn3c(ccc(-c4ccccc4F)c3=O)[C@H]2N1C(=O)c1cnccn1	.	.	.	.	4	.
NCC[C@H]1CC[C@H](NS(=O)(=O)Cc2ccccc2)[C@@H](CO)O1	.	.	.	.	0	.
SMILES	MITF act	SMARCA2 activ	HSF1 inhib	Wnt bcat act	esBAF inh	HSF-1 act
Cn1cccc1C(=O)NCCc1ccccc1	0	6	9	20	-14	22
CCN(CC)c1ccc(/C=N/NC(=O)C(O)(c2ccccc2)c2ccccc2)o1	.	.	164	.	.	281*
Nc1nn(-c2cccc(F)n2)cc1-c1ccc(Cl)cc1	32	4	32	9	14	85*
N#Cc1ccccc1OCC(=O)OCC(=O)NC1CCCCC1	-6	0	.	-3	2	.
C[C@H](NC(=O)C[C@H]1C=C[C@H](NC(=O)C2CCC2)[C@@H](CO)O1)c1ccccc1	.	.	.	.	-2	.
Cc1cccc(N/N=C2/COC(C)(C)CC2=O)c1	76	7.9*	20	.	20	40
Cc1ccc(CNC(=O)CCc2nc(-c3cccs3)no2)cc1	-3	-3	3	-2	-4	-2
CC(=O)Nc1cccc(Oc2ccc(-c3noc(C)n3)cc2)c1	56	3	15	27	72*	38
C=CCn1c(C)cc(C(=O)COC(=O)[C@@H](NC(=O)c2ccccc2Cl)C(C)C)c1C	-6	0	-61*	11	.	-66
CC(=O)N(C)c1ccc(N=Nc2c(C)[nH]n(C(N)=S)c2=O)cc1	32	6	16	51*	.	53*
COc1cccc(CNc2nc(-c3cccnc3)nc3ccccc23)c1	-2	-3	22	-2	-6	69*
COc1cc(OC)cc(-c2noc(-c3csc([C@@H]4C[C@H](O)[C@@H](CO)O4)n3)n2)c1	.	2	.	-3	48*	.
O=C(NCc1ccc(F)cc1)[C@H]1N[C@H]2c3ccc(-c4ccccc4)c(=O)n3C[C@H]2[C@@H]1CO	.	.	.	.	3	.
O=C(Nc1ccc(NC(=O)C2CC2)cn1)c1ccccc1Cl	35	5	11	37*	42*	21
Cc1ccsc1/C=C1\Oc2cc(O)ccc2C1=O	.	7	.	0	51*	.
Cc1cc(C)n(-c2nc3ccccc3nc2N2CCN(C(=O)c3ccc(F)cc3)CC2)n1	-9	-2	31	.	-3	62*
C=CCn1cccc(C(=O)Nc2ccc(OC)c(Cl)c2)c1=O	62	.	10	.	56*	15
O=C(C[C@@H]1CC[C@@H]2[C@H](COC[C@H](O)CN2Cc2ccc(C(F)(F)F)cc2)O1)N1CCc2ccccc2C1	.	.	.	.	27	.
Cc1ccc(C)c(-n2c(CNC(=O)c3ccco3)nnc2SCC(=O)N2CCc3ccccc32)c1	8	1	11	.	8	58*
CO[C@@H]1CN(C)C(=O)c2cc(NC(=O)c3nc4ccccc4s3)ccc2OC[C@@H](C)N(Cc2cccnc2)C[C@@H]1C	.	.	.	.	9	.
CCc1nnc(NC(=O)c2cccc(S(=O)(=O)N3CCCCC3)c2)s1	-9	-3	-56*	0	.	-57
COC(=O)COc1ccc2c(=O)c(-c3ccccc3)coc2c1	.	0	-6	1	2	4
CCOc1ccccc1C(=O)Nc1ccc(C(=O)c2ccccc2)cc1	.	-1	1	7	23	9
O=C(O)C1CCN(C(=O)CSc2nc3ccccc3s2)CC1	6	0	-6	-1	-11	1
C[C@@H]1CCCCO[C@H](CN(C)S(=O)(=O)c2ccc(Cl)cc2)[C@@H](C)CN([C@H](C)CO)C(=O)c2cc(NC(=O)Nc3ccccc3)ccc2O1	.	.	.	.	1	.

Source: PubChem
